For 14 compounds, growth results are on record in PubChem BioAssay (NCI).

The panel holds about 83,000 compounds, 20% with a hit somewhere; the sample as a whole holds those more often.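 Each cell line was grown in a 96-well plate and treated with one concentration of compound for 48 hours. Values below 10 were considered active.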 Unmarked numbers belong to inactive results. Active and inactive are the calls of the source.

Among the test systems are EKVX NSCLC; SN12C renal; UO-31 renal; TK-10 renal; ACHN renal; CAKI-1 renal; A498 renal; CCRF-CEM leukemia; MOLT-4 leukemia; SR leukemia.
Experiment in all cases: NCI-60 one-dose screen, 48 h (100 = growth as untreated, 0 = no growth, -100 = all killed)
Holding throughout (details): 10 µM unless noted

For `COc1cc(Oc2cc(-c3cccnc3)ccc2NC(=O)Nc2ccc(F)cc2F)cc(OC)c1OC`, the growth is 90.4% in the assay on EKVX NSCLC; 102% with SN12C renal; 76.8% in the assay on UO-31 renal; 116% in the assay with TK-10 renal; 121% in the assay with ACHN renal; 94.3% in the assay with CAKI-1 renal. Moreover, the growth in the assay on A498 renal is 89.9%; with CCRF-CEM leukemia it was 97.3%; in the assay with MOLT-4 leukemia, 84.9%; in the assay on SR leukemia, 97.4%.

On to `Cc1cc(C)c2c(c1)N1OC(C2)C[C@H]1/C=C/c1ccccc1` (some centres not stated), for which the growth in the assay with EKVX NSCLC is 90%; in the assay with SN12C renal it was 92.2%; in the assay on UO-31 renal it was 79.1%; with TK-10 renal, 108%; with ACHN renal, 112%; with CAKI-1 renal it was 85.6%. Besides, the growth is 99.9% in the assay on A498 renal, 92.9% in the assay with CCRF-CEM leukemia, 77.7% in the assay with MOLT-4 leukemia and 83.2% in the assay with SR leukemia.

Regarding `CCCCn1c(Cc2ccc(Cl)cc2)nc2cc(OC)c(OC)cc2c1=O`, the growth with EKVX NSCLC was 59.1%; with SN12C renal it was 83.6%; with UO-31 renal, 54.4%; in the assay with TK-10 renal, 102%; with ACHN renal, 75.8%; in the assay with CAKI-1 renal, 72.5%. Besides, the growth in the assay with A498 renal is 101%; with CCRF-CEM leukemia, -68.8% (active); in the assay with MOLT-4 leukemia, -48.7% (active); with SR leukemia, 59.4%.

For `COc1ccc(/C=C2\NC(=S)NC2=O)cc1`, the growth with EKVX NSCLC was 101%; in the assay on SN12C renal, 101%; in the assay with UO-31 renal it was 73.6%; with TK-10 renal it was 113%; in the assay on ACHN renal it was 94%; with CAKI-1 renal, 98.7%. Besides, the growth in the assay with A498 renal was 89%; in the assay with CCRF-CEM leukemia it was 105%; in the assay on MOLT-4 leukemia it was 110%; in the assay on SR leukemia it was 110%.

Turning to `CCC(=O)Nc1ccccc1C#C/C=C\C#Cc1ccccc1C(F)(F)F`, the growth is 52.7% in the assay on EKVX NSCLC; 58.8% in the assay with SN12C renal; 22.4% in the assay on UO-31 renal; 75% in the assay on TK-10 renal; 53.4% with ACHN renal; 45% in the assay on CAKI-1 renal. Besides, the growth with A498 renal was 11.8%; with CCRF-CEM leukemia it was 39.1%; with MOLT-4 leukemia, 74.2%; in the assay with SR leukemia it was 117%.

Turning to `O=C(Nc1cccc([N+](=O)[O-])c1)c1cccc(C(=O)Nc2cccc([N+](=O)[O-])c2)c1`, the growth with EKVX NSCLC was 84.3%; in the assay on SN12C renal it was 45.7%; in the assay on UO-31 renal, 56.7%; in the assay with TK-10 renal it was 65.5%; in the assay with ACHN renal, 64.7%; with CAKI-1 renal, 85.3%. The growth with A498 renal was 92.5%; in the assay with CCRF-CEM leukemia it was 116%; in the assay with MOLT-4 leukemia it was 99.3%; in the assay with SR leukemia it was 83.9%.

For `CC12CCC3C(CCC4CC(=O)/C(=C\O)CC43C)C1CCC(=O)O2` (configuration not stated), the growth was 106% in the assay on EKVX NSCLC; 107% in the assay on SN12C renal; 55.9% with UO-31 renal; 115% in the assay with TK-10 renal; 109% in the assay on ACHN renal; 105% with CAKI-1 renal. Besides, the growth in the assay on A498 renal was 115%; in the assay on MOLT-4 leukemia, 106%.

Regarding `CC(O)c1nc2c(c(=O)n(C)c(=O)n2C)n1C` (configuration not stated), the growth was 111% in the assay with EKVX NSCLC; 104% in the assay on SN12C renal; 91.1% in the assay on UO-31 renal; 113% in the assay on TK-10 renal; 105% in the assay with ACHN renal; 89.2% in the assay on CAKI-1 renal. Moreover, the growth in the assay on A498 renal was 105%; in the assay with CCRF-CEM leukemia, 96.3%; in the assay on MOLT-4 leukemia it was 117%; in the assay with SR leukemia, 125%.

Take `CN1COc2ccc3ccccc3c2C1`: the growth was 96.1% in the assay on EKVX NSCLC; 87.5% with SN12C renal; 32.3% with UO-31 renal; 105% in the assay with TK-10 renal; 89% in the assay on ACHN renal; 90.9% in the assay with CAKI-1 renal. The figures for the growth with A498 renal and in the assay with MOLT-4 leukemia were 102% and 90.6%, respectively.

Consider `O=C(Oc1ccc[nH]c1=O)c1cccc(Cl)c1`, for which the growth is 104% in the assay on EKVX NSCLC; 108% with SN12C renal; 96.2% in the assay with UO-31 renal; 107% in the assay with TK-10 renal; 96% with ACHN renal; 101% in the assay on CAKI-1 renal. Also, the growth in the assay on A498 renal is 127%; in the assay on CCRF-CEM leukemia, 123%; in the assay on MOLT-4 leukemia, 115%; in the assay with SR leukemia, 99.2%.

For `Cc1c(C)c(N2C(=O)C=CC2=O)c(C)c(C)c1N1C(=O)C=CC1=O`, the growth in the assay on EKVX NSCLC is 101%; in the assay with SN12C renal, 104%; in the assay on UO-31 renal, 53.7%; in the assay on TK-10 renal, 119%; in the assay on ACHN renal it was 108%; in the assay on CAKI-1 renal it was 101%. Moreover, the growth with A498 renal is 78.2%; in the assay with MOLT-4 leukemia it was 72.4%.

As to `O=C(CSc1nc2c(n1Nc1ccccc1)-c1ccccc1SC2)Nc1nc(-c2ccc(Cl)cc2)cs1`, the growth was 69.8% in the assay on EKVX NSCLC; 73.8% with SN12C renal; 79.7% in the assay with UO-31 renal; 110% in the assay with TK-10 renal; 96.5% with ACHN renal; 72.8% in the assay on CAKI-1 renal. For the same compound, the growth with A498 renal is 55%; in the assay with CCRF-CEM leukemia it was 44.8%; in the assay on MOLT-4 leukemia, 78.4%; in the assay with SR leukemia, 27%.

Turning to `COC(=O)[C@]12CC[C@@H](C)[C@H](C)[C@@H]1C1=CC[C@@H]3[C@@]4(C)C[C@@H](OC(=O)c5ccco5)[C@H](O)[C@@](C)(CO)[C@@H]4[C@H](O)C[C@@]3(C)[C@]1(C)CC2`, the growth in the assay on EKVX NSCLC was -91.9% (active); with SN12C renal it was -77.2% (active); in the assay on UO-31 renal, -89.6% (active); with TK-10 renal, -87.9% (active); in the assay with ACHN renal it was -95% (active); with CAKI-1 renal it was -98.3% (active). Further, the growth with A498 renal is -94.5% (active); in the assay with CCRF-CEM leukemia, -87.3% (active); in the assay on MOLT-4 leukemia, -75.5% (active); with SR leukemia it was -91% (active).

With `COc1cccc2c1C(=O)c1c(O)c3c(c(O)c1C2=O)C[C@@](O)(/C(C)=N/NC(=O)c1cccc([N+](=O)[O-])c1)C[C@@H]3OC1CC(N)C(O)C(C)O1` (some centres not stated), the growth in the assay with EKVX NSCLC is -6.35% (active); in the assay with SN12C renal, -9.27% (active); with UO-31 renal it was -17% (active); in the assay with TK-10 renal, -33.8% (active); in the assay with ACHN renal it was -62.6% (active); with CAKI-1 renal it was -47.4% (active). The growth in the assay on A498 renal is -58.6% (active); in the assay on MOLT-4 leukemia it was -39% (active).
